Measured values taken from paper PMC5540273 (PLoS ONE, 2017).

Key:
Conditions in all cases: concentration: 1 μM, replicates: in singlicate; n = 1
EPHA7 = test system: EPHA7
EPHA8 = test system: EPHA8
EPHB1 = test system: EPHB1
EPHB2 = test system: EPHB2
EPHB3 = test system: EPHB3
EPHB4 = test system: EPHB4
EPHB6 = test system: EPHB6
ERBB2 = test system: ERBB2
ERBB3 = test system: ERBB3
ERBB4 = test system: ERBB4
ERK1 = test system: T1, ERK1
T1 construct: gene MAPK3

ERK2 = test system: T2, ERK2
T2 construct: gene MAPK1

ERK3 = test system: T3, ERK3
T3 construct: gene MAPK6

ERK4 = test system: T4, ERK4
T4 construct: gene MAPK4

ERK5 = test system: T5, ERK5
T5 construct: gene MAPK7

ERK8 = test system: T6, ERK8
T6 construct: gene MAPK15

ERN1 = test system: ERN1
FAK = test system: T7, FAK
T7 construct: gene PTK2

FER = test system: FER
FES = test system: FES
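Also: KINOMEscan kinase panel screen.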

## COc1cccc(-c2ccc3c(NC(=O)C4CC4)n[nH]c3n2)c1 [SB-710903]
EPHA7
  %Inh: 16%
EPHA8
  %Inh: 30%
EPHB1
  %Inh: 0%
EPHB2
  %Inh: 24%
EPHB3
  %Inh: 24%
EPHB4
  %Inh: 16%
EPHB6
  %Inh: 48%
ERBB2
  %Inh: 51%
ERBB3
  %Inh: 0%
ERBB4
  %Inh: 36%
ERK1
  %Inh: 0%
ERK2
  %Inh: 0%
ERK3
  %Inh: 0%
ERK4
  %Inh: 8%
ERK5
  %Inh: 0%
ERK8
  %Inh: 11%
ERN1
  %Inh: 0%
FAK
  %Inh: 0%
FER
  %Inh: 0%
FES
  %Inh: 0%

## Cc1cccc(Nc2nc(N[C@H]3CCNC3)ncc2C(N)=O)c1.Cl [GSK2197149]
EPHA7
  %Inh: 10%
EPHA8
  %Inh: 15%
EPHB1
  %Inh: 27%
EPHB2
  %Inh: 0%
EPHB3
  %Inh: 12%
EPHB4
  %Inh: 0%
EPHB6
  %Inh: 0%
ERBB2
  %Inh: 13%
ERBB3
  %Inh: 0%
ERBB4
  %Inh: 23%
ERK1
  %Inh: 1%
ERK2
  %Inh: 0%
ERK3
  %Inh: 65%
ERK4
  %Inh: 25%
ERK5
  %Inh: 0%
ERK8
  %Inh: 12%
ERN1
  %Inh: 7%
FAK
  %Inh: 0%
FER
  %Inh: 69%
FES
  %Inh: 0%

## Cl.Cl.NCC(C(=O)Nc1cc(Br)c(-c2ccnc3[nH]ccc23)s1)c1ccccc1 (stereo not drawn) [GSK1269851]
EPHA7
  %Inh: 0%
EPHA8
  %Inh: 13%
EPHB1
  %Inh: 0%
EPHB2
  %Inh: 0%
EPHB3
  %Inh: 27%
EPHB4
  %Inh: 42%
EPHB6
  %Inh: 1%
ERBB2
  %Inh: 5%
ERBB3
  %Inh: 0%
ERBB4
  %Inh: 52%
ERK1
  %Inh: 6%
ERK2
  %Inh: 0%
ERK3
  %Inh: 0%
ERK4
  %Inh: 6%
ERK5
  %Inh: 0%
ERK8
  %Inh: 74%
ERN1
  %Inh: 18%
FAK
  %Inh: 0%
FER
  %Inh: 18%
FES
  %Inh: 38%

## CNC(=O)c1ccccc1Nc1nc(Nc2ccc(N3CCOCC3)cc2)ncc1Cl.Cl [GSK1576028]
EPHA7
  %Inh: 88%
EPHA8
  %Inh: 40%
EPHB1
  %Inh: 71%
EPHB2
  %Inh: 23%
EPHB3
  %Inh: 2%
EPHB4
  %Inh: 46%
EPHB6
  %Inh: 95.2%
ERBB2
  %Inh: 79%
ERBB3
  %Inh: 0%
ERBB4
  %Inh: 93.4%
ERK1
  %Inh: 59%
ERK2
  %Inh: 68%
ERK3
  %Inh: 92%
ERK4
  %Inh: 64%
ERK5
  %Inh: 84%
ERK8
  %Inh: 99.5%
ERN1
  %Inh: 78%
FAK
  %Inh: 100%
FER
  %Inh: 97.7%
FES
  %Inh: 62%

## COc1cccc(C2=C(Nc3ccc(Cl)c(C(=O)O)c3)C(=O)NC2=O)c1 [SB-390769]
EPHA7
  %Inh: 0%
EPHA8
  %Inh: 15%
EPHB1
  %Inh: 0%
EPHB2
  %Inh: 23%
EPHB3
  %Inh: 10%
EPHB4
  %Inh: 10%
EPHB6
  %Inh: 100%
ERBB2
  %Inh: 28%
ERBB3
  %Inh: 5%
ERBB4
  %Inh: 0%
ERK1
  %Inh: 10%
ERK2
  %Inh: 0%
ERK3
  %Inh: 0%
ERK4
  %Inh: 19%
ERK5
  %Inh: 0%
ERK8
  %Inh: 0%
ERN1
  %Inh: 100%
FAK
  %Inh: 0%
FER
  %Inh: 7%
FES
  %Inh: 0%

## Nc1n[nH]c2cnc(-c3ccccc3)cc12 [SB-642124]
EPHA7
  %Inh: 65%
EPHA8
  %Inh: 51%
EPHB1
  %Inh: 19%
EPHB2
  %Inh: 40%
EPHB3
  %Inh: 16%
EPHB4
  %Inh: 18%
EPHB6
  %Inh: 0%
ERBB2
  %Inh: 0%
ERBB3
  %Inh: 0%
ERBB4
  %Inh: 24%
ERK1
  %Inh: 0%
ERK2
  %Inh: 0%
ERK3
  %Inh: 0%
ERK4
  %Inh: 25%
ERK5
  %Inh: 0%
ERK8
  %Inh: 6%
ERN1
  %Inh: 13%
FAK
  %Inh: 0%
FER
  %Inh: 0%
FES
  %Inh: 0%

## Cc1ccc(C(=O)N2CC[C@@H](O)C2)cc1-n1c(C)cc(OCc2ccc(F)cc2F)c(Br)c1=O
EPHA7
  %Inh: 0%
EPHA8
  %Inh: 85%
EPHB1
  %Inh: 84%
EPHB2
  %Inh: 8%
EPHB3
  %Inh: 0%
EPHB4
  %Inh: 0%
EPHB6
  %Inh: 92%
ERBB2
  %Inh: 36%
ERBB3
  %Inh: 0%
ERBB4
  %Inh: 35%
ERK1
  %Inh: 0%
ERK2
  %Inh: 0%
ERK3
  %Inh: 0%
ERK4
  %Inh: 9%
ERK5
  %Inh: 0%
ERK8
  %Inh: 0%
ERN1
  %Inh: 0%
FAK
  %Inh: 0%
FER
  %Inh: 1%
FES
  %Inh: 0%

## O=C(Nc1cccc(-c2nn3ncccc3c2-c2ccnc(Nc3ccccc3)n2)c1)c1c(F)cccc1F [GSK198271]
EPHA7
  %Inh: 5%
EPHA8
  %Inh: 19%
EPHB1
  %Inh: 18%
EPHB2
  %Inh: 11%
EPHB3
  %Inh: 1%
EPHB4
  %Inh: 6%
EPHB6
  %Inh: 63%
ERBB2
  %Inh: 95.2%
ERBB3
  %Inh: 80%
ERBB4
  %Inh: 100%
ERK1
  %Inh: 0%
ERK2
  %Inh: 6%
ERK3
  %Inh: 0%
ERK4
  %Inh: 20%
ERK5
  %Inh: 4%
ERK8
  %Inh: 0%
ERN1
  %Inh: 32%
FAK
  %Inh: 0%
FER
  %Inh: 45%
FES
  %Inh: 6%

## CSc1cccc2c(-c3ccncn3)c(-c3ccc(F)cc3)nn12 [GW514786]
EPHA7
  %Inh: 9%
EPHA8
  %Inh: 26%
EPHB1
  %Inh: 15%
EPHB2
  %Inh: 0%
EPHB3
  %Inh: 4%
EPHB4
  %Inh: 2%
EPHB6
  %Inh: 20%
ERBB2
  %Inh: 34%
ERBB3
  %Inh: 13%
ERBB4
  %Inh: 0%
ERK1
  %Inh: 14%
ERK2
  %Inh: 6%
ERK3
  %Inh: 0%
ERK4
  %Inh: 5%
ERK5
  %Inh: 0%
ERK8
  %Inh: 0%
ERN1
  %Inh: 12%
FAK
  %Inh: 0%
FER
  %Inh: 17%
FES
  %Inh: 0%
